Screening results as filed in PubChem.
Sampled rows, rich in hits. Any-hit rate of the full collection: about 7.6%.
MCF10A rereplic: induces DNA re-replication in MCF 10a normal breast cells; Potency, µM (titrated, usually from 46.1 µM), for the others: at the top dose activity, positive = re-replication, hits mostly activators; AID 624296; 350,000 tested, 2.9% active; MCF 10A DNA re-replication, Hoechst nuclear intensity, 48 h; further: potency means the concentration at half of the fitted maximal effect; % of control where 0% means no effect; nearly all actives have a fitted effect of over 50% in size
KB-V1 MDR tox: KB-V1 MDR subline cytotoxicity; 400,000 tested, 3.4% active; AID 1347076; Potency, µM (titrated, usually from 46.1 µM), most hits filed as cytotoxic; KB-V1 MDR cells viability, CellTiter-Glo, 72 h; further: potency means the concentration at half of the fitted maximal effect; on the % scale 0 is the no-effect control and ±100 the full control effect; nearly all actives have a fitted effect of over 60% in size
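Following 72 h at 37 degrees C with compound, KB-V1 cell viability was read by CellTiter-Glo luminescence, medium being phenol-red-free DMEM plus 10% FBS; concentration-response parameters came from normalized, curve-fitted qHTS data.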
KB-3-1 tox: KB-3-1 parental cell cytotoxicity; KB-3-1 viability, CellTiter-Glo ATP luminescence, 72 h; Potency, µM (series often up to 46.1 µM), hits mostly cytotoxic; 400,000 tested, 1.4% active; further: potency means the concentration at half of the fitted maximal effect; on the % scale 0 is the no-effect control and ±100 the full control effect; nearly all actives have a fitted effect of over 60% in size
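Viability of parental KB-3-1 cells, measured by CellTiter-Glo luminescence, followed a 72 h incubation at 37 °C with pinned compounds in phenol-red-free DMEM containing 10% FBS.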
KCNH2 WT inh: inhibitors of human wildtype KCNH2 potassium channel | Q12809 | U2OS, BacMam KCNH2, thallium flux FluxOr; stronger effect = lower value | activity change, % at 1.84 µM | 340,000 tested, 0.37% active | AID 720551;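 active means maximum activity change below -70%; inconclusive means maximum activity change between -70% and -50%; inactive means maximum activity change above -50%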; further: on the % scale 0 is the no-effect control and ±100 the full control effect
Target sequence (Q12809 whole entry, looked up): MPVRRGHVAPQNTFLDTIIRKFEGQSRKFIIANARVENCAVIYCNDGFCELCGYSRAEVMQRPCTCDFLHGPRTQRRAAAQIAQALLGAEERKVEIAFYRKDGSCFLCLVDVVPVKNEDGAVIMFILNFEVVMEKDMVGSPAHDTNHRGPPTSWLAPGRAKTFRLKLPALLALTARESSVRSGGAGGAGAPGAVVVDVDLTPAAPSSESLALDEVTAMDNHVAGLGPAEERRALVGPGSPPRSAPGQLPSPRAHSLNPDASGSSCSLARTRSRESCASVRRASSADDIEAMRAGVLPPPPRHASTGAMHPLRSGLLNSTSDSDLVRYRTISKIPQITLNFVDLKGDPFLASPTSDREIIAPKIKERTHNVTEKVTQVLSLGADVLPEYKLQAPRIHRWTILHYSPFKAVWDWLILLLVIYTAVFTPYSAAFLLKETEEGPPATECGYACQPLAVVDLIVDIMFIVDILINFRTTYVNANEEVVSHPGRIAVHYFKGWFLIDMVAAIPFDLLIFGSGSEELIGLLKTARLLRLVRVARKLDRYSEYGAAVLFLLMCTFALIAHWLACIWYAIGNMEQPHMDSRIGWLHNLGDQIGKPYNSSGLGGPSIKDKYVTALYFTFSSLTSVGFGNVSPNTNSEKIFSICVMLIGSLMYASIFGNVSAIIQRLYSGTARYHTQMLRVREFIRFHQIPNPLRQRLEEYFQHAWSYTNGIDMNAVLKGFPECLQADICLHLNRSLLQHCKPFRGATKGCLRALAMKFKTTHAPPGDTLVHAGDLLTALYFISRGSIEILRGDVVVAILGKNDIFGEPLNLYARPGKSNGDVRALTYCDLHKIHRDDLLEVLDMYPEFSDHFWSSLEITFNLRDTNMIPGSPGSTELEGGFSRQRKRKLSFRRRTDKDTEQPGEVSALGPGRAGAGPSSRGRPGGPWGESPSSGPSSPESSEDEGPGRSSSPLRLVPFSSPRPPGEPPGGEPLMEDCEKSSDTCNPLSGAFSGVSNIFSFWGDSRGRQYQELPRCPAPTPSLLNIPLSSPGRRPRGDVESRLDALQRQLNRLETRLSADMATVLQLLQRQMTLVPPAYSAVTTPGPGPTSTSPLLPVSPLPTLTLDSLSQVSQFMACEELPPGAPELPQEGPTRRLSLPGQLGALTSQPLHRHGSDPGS
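U2OS cells transduced with wild-type KCNH2 virus are loaded with FluxOr dye for 45 min, and thallium flux is measured in kinetic reads before and after stimulation buffer. Rate constants are normalized to DMSO controls.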
KCNH2 3.1 inh: inhibitors of human KCNH2 3.1 potassium channel isoform. U2OS KCNH2 3.1, thallium flux FluxOr; stronger effect = lower value. activity change, % (tested at about 1.8 µM). 340,000 tested, 0.95% active;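 active means maximum activity change below -70%; inconclusive means maximum activity change from -70% to -50%; inactive means maximum activity change above -50%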;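 further: thallium influx rate constant from kinetic fluorescence after stimulation buffer; on the % scale 0 is the no-effect control and ±100 the full control effect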
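U2OS cells transduced with KCNH2 3.1 mutant virus (1.77 x 10^8 /mL, 4 h), plated overnight at 37 C, loaded 45 min with FluxOr dye plus Red40 quencher. Thallium flux rate constant from kinetic reads after stimulation buffer, normalised to controls.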
SW480 rereplic: DNA re-replication induction in SW480 cells | SW480 DNA re-replication, Hoechst DNA content imaging, 48 h | Potency, µM (highest dose often 46.1 µM), without a hit: top-dose re-replication activation, most hits filed as activators | 340,000 tested, 1.8% active | AID 624297; further: potency means the concentration at half of the fitted maximal effect; % of control where 0% means no effect; nearly all actives have a fitted effect of over 55% in size
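Cells (250 per well) received 23 nL compound or DMSO by pin tool and were kept 48 hr at 37 C, 5% CO2. Nuclei were then stained with Hoechst for 40 min and scanned for DNA content.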
Active calls of the source: *; i = inactive; ? = inconclusive; . = no result shown; [ ] = another dose, or the depositor's remark. Unless noted, the call rests on the fitted dose curve; in most records, active means well fitted curve in the direction sought with a large enough effect; inconclusive means small, poorly fitted or top-dose-only effect, or another doubt; inactive means no such curve, though single readings can be large; an effect the other way counts as inactive or inconclusive.

SMILES | MCF10A rereplic | KB-V1 MDR tox | KB-3-1 tox | KCNH2 WT inh | KCNH2 3.1 inh | SW480 rereplic
COc1cccc(-c2cc(C(=O)N3CCN(c4ncccn4)CC3)c3ccccc3n2)c1 | 15µM* | ? | i | 12 | -6 | -31%
COc1ccc(Cn2ccc3nc(C)c(C(=O)N4CCN(c5cccc(OC)c5)CC4)cc3c2=O)cc1 | . | i | i | . | . | .
CCCc1nc2ccccc2c(C(=O)OCC(=O)N2CCc3ccccc32)c1CC | 21µM* | 6.5µM* | ? | -14 | -14 | 0%
N#Cc1c(N)oc(-c2ccc3c(c2)OCO3)c1-c1ccc2c(c1)OCO2 | 10% | 16µM* | i | -5 | 2 | 5%
Cn1nc(C(=O)NCC(=O)Nc2ccc(F)c(F)c2F)c2ccccc2c1=O | 4% | i | i | -8 | -2 | -8%
CCCCCCN1CCN(C2CN(CCCC)S(=O)(=O)C2)CC1 (stereo not given) | . | i | i | . | . | .
C[C@]12CC[C@H](O)CC1=CCC1C2CC[C@@]2(C)C1CC[C@@H]2NC(=O)[C@@H](N)Cc1ccccc1 (stereo not given in full) | ? | i | i | -2 | -1 | ?
COc1ccc(C(=O)N2CCN(c3ccc(NC(=O)c4ccco4)cc3)CC2)cc1 | -6% | . | . | 3 | -21 | 1%
CC(C)CCN(Cc1ccco1)C(=O)Cn1ncc2c([nH]c3ccccc32)c1=O | . | i | i | . | . | .
CN(C)CCOc1ccc2c(c1)C(=O)C(=Cc1ncc([N+](=O)[O-])n1C)C2 | . | 3.7µM* | ? | 20 | 4 | .
C[C@H](NC(=O)c1nc[nH]c1C(=O)NCCCCCNC(=O)OC(C)(C)C)C(=O)OC(C)(C)C | 10% | 23µM* | i | 1 | -14 | -7%
CCCCCCCOc1ccc(OC(=O)c2ccncc2)cc1 | -6% | i | i | -18 | -15 | -2%
O=C(c1cc(-c2cccnc2)nc2ccccc12)N1CCN(S(=O)(=O)c2ccc(Cl)s2)CC1 | 12% | 9.2µM* | i | 4 | -10 | 2%
O=C(C[C@@H]1C/C=C/CC[C@@H](Cc2ccc(F)cc2)C(=O)OC[C@H](Cc2ccccc2)NC1=O)N[C@H](CO)Cc1ccccc1 | 13% | ? | i | -1 | -1 | 2%
CC(C)C1C(C#N)=C(N)Oc2n[nH]c(-c3ccc4ccccc4c3)c21 (stereo not given) | -3% | 8.2µM* | ? | -26 | 7 | ?
N#CC1=C(N)Oc2cc(N)ccc2C1C1CC=CCC1 (stereo not given) | 6.5µM* | 6.5µM* | ? | 1 | -18 | 16µM*
O=C(COC(=O)/C=C/c1ccc(OC(F)F)cc1)NCc1cccs1 | -8% | i | i | 24 | -2 | 2%
COc1ccc(Nc2nc(N)c(C(=O)c3ccc(OC)cc3)s2)cc1 | ? | ? | 1.3µM* | 0 | -6 | 4.1µM*
COc1ccc2[nH]c(C)c(CCNC(=S)Nc3cccc(C)c3)c2c1 | -4% | i | i | 5 | -13 | ?
Cc1ccc2c(CSc3nnc4ccccn34)cc(=O)oc2c1C | -1% | 16µM* | i | 6 | -3 | -13%
COc1ccc(C(C)=O)cc1COC(=O)C(CO)NS(=O)(=O)c1ccc(Br)cc1 (stereo not given) | 0% | i | i | 9 | -79* | -4%
COc1ccc(/C=C/C(=O)NC(=S)NNC(=O)c2cccs2)cc1 | 10µM* | ? | ? | 1 | -1 | 23µM*
COC(=O)c1ccccc1NC(=O)c1nc(S(=O)(=O)Cc2ccccc2)ncc1Cl | ? | i | i | -10 | -5 | -4%
CCc1ccc(NC(=O)COC(=O)C2(c3ccc(Cl)cc3)CCCC2)cc1 | 14% | 18µM* | ? | -9 | -15 | ?
O=c1[nH]c2ccccc2nc1NCc1ccccc1 | 2% | i | i | -4 | 4 | 2%
SMILES | MCF10A rereplic | KB-V1 MDR tox | KB-3-1 tox | KCNH2 WT inh | KCNH2 3.1 inh | SW480 rereplic
CC(C)(C)OC(=O)NS(=O)(=O)NOCc1ccccc1 | . | i | i | . | . | .
COc1cccc(C(c2sc3nc(-c4ccco4)nn3c2O)N2CCC3(CC2)OCCO3)c1 (stereo not given) | . | i | i | . | . | .
COc1ccc(C(=O)Nc2ccc(Oc3ncnc4sc(-c5ccccc5)cc34)cc2)cc1OC | 3.3µM* | i | i | -5 | -23 | .
C(=NNc1nnn(Cc2ccccc2)n1)c1ccccc1 | . | 16µM* | ? | -10 | 10 | .
Fc1ccc(-c2cc(-c3ccccc3)nc(-n3cccn3)n2)cc1 | 18µM* | i | i | i | 0 | 3%
COc1ccc(N2CCN(c3oc(-c4ccco4)nc3C#N)CC2)cc1 | -6% | 15µM* | ? | 8 | 3 | -9%
O=Cc1s/c(=N\S(=O)(=O)c2ccccc2)n(CCCCl)c1Cl | ? | i | ? | -12 | -30 | 8.2µM*
O=C(CN1CCN(S(=O)(=O)c2ccc(F)c(Cl)c2)CC1)N1CCOCC1 | 8% | i | i | -5 | -28 | 3%
Cc1ccc(C[n+]2cccc(-c3ccccc3)c2)c(C)c1 | -5% | i | i | 12 | 11 | -7%
Cc1ccc(Cc2cnc(NC(=O)c3cccs3)s2)cc1 | ? | ? | i | 4 | -14 | 8%
CC(=O)NS(=O)(=O)c1cccnc1Nc1ccc(Cl)cc1 | -4% | i | i | 4 | 2 | 6%
CCN(Cc1nc2ccccc2c(=O)[nH]1)C(=O)c1cccc(OCc2c(C)noc2C)c1 | 4% | ? | ? | 8 | 5 | -1%
CCOc1cc(NC(C)=O)ccc1C(=O)OC | -7% | . | . | . | . | -9%
Nc1ccc(C(=O)n2c3ccccc3c3ccccc32)cc1 | ? | 1.8µM* | 2.3µM* | 8 | -6 | 3.3µM*
O=c1c2ccccc2nc2ccc(NCc3cccs3)nn12 | -4% | i | i | 4 | -8 | -4%
CCCCN(CCCC)CC(O)CN(c1cc([N+](=O)[O-])ccc1OC)S(=O)(=O)c1ccccc1 (stereo not given) | 13% | 2.6µM* | ? | 5 | -8 | ?
COc1ccc(C2c3c(-c4ccccc4O)n[nH]c3C(=O)N2Cc2ccco2)cc1OC (stereo not given) | 11% | i | i | 1 | 1 | -3%
O=c1[nH][nH]c2c1C(C1CCCCC1)OC(C1CCCCC1)C2 (stereo not given) | . | i | ? | . | . | .
CCN(CC(=O)NCC1CCCO1)S(=O)(=O)c1ccc(Cl)cc1 (stereo not given) | 21% | i | i | -80* | 1 | -13%
COc1ccc(C(=O)N2CCc3ccccc32)cc1S(=O)(=O)N1CCOCC1 | 2% | i | ? | 25 | -16 | -1%
CN1CCc2c(OCC(=O)N3CCC(Cc4ccccc4)CC3)cccc2C1=O | 19% | ? | 18µM* | -5 | 8 | -2%
COc1ccc2c(=O)n3nc(Nc4cccc(N5CCN(C)CC5)c4)sc3nc2c1 | . | i | i | . | . | .
